# Rows were chosen to be rich in hits. Some 2.9% of all compounds tested hit in one or more screens of this group.
# TRPML1 agonist – human mucolipin-1 channel agonism. activation, % (no concentration beside the values). actives 0.12% (n = 410,000). Q9GZU1. AID 624414. TRPML1-expressing cells, Ca2+ dye fluorescence, FDSS; in the data active = activation above about 50%; inconclusive = mostly about 30% to 49%; also: 0% is about no effect
#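 Tetracycline-induced TRPML1-DL cells are seeded and incubated overnight before loading with a no-wash Ca2+ dye and quencher. Agonist activity is taken from the 110 s fluorescence read following compound pin-transfer on an FDSS, before EC80 54-4 challenge.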
# D3 ag – agonists of human D3 dopamine receptor. P35462. AID 652048. max activation, %. actives 0.58% (n = 410,000). D3R DiscoveRx beta-arrestin cells, luminescence, 90 min; in the data active = max activation above about 30%; also: 0% is about no effect
# Target sequence (P35462 whole entry, looked up): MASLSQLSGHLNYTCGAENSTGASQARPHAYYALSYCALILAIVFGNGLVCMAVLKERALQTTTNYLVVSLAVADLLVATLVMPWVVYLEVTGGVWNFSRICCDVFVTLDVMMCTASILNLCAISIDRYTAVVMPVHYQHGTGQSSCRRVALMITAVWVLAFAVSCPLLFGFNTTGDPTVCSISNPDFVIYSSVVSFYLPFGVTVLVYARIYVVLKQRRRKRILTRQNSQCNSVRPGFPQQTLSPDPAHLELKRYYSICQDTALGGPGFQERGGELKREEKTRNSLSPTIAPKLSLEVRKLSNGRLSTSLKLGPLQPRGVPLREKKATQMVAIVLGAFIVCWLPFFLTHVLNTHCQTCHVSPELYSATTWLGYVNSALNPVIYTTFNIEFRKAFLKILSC
#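 Cells at 1500/well, incubated overnight, then treated with pinned compounds (dopamine as control) for 90 min at 37 degrees C. DiscoveRx reagent added for 30 - 60 minutes at room temperature; luminescence read.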
# TRPML1 blocker – human mucolipin-1 channel inhibition. TRPML1-inducible cells, Ca2+ dye fluorescence, FDSS; stronger effect = lower value; inhibition of EC80 agonist-evoked calcium signal. activity change, negative = inhibition, % (test concentration not listed). actives 0.02% (n = 390,000); in the data active = activity change below about -50%; inconclusive = between about -30% and that limit;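 also: stimulus is agonist 54-4 at its EC80 concentration; % is scaled to controls: 0 for no effect and ±100 for the full control effect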
#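 Calcium fluorescence in TRPML1-DL cells induced overnight with Tet: a 110 s read after compound pin addition, then a 110 s antagonist read after challenge with 54-4 at 4 uM final (EC80).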
# D3 antag – antagonists of human D3 dopamine receptor; P35462; D3R cells, DiscoveRx beta-arrestin luminescence, antagonist mode; stronger effect = lower value; max response, negative = inhibition, %; actives 2.5% (n = 360,000); AID 652054; in the data active = max response below about -50%; inconclusive = no clear call, values can overlap the other calls; also: % is scaled to controls: 0 for no effect and ±100 for the full control effect
#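 Cells expressing the human receptor were seeded at 1500 cells/well, incubated overnight at 37 degrees C in 5% CO2, then exposed to library compounds with dopamine controls for 90 minutes at 37 degrees C before luminescent detection.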
# * hit, by the source's call; u = inconclusive; x = no result shown; ! = not confirmed by another sample.
SMILES,TRPML1 agonist,D3 ag,TRPML1 blocker,D3 antag
O=C(CSc1nnnn1Cc1ccccc1)c1ccccc1,-0.7,-2.0,8.4,-57.8*
CC1=C(C(=O)Nc2ccccc2)C(c2cccc(O)c2)n2nc(-c3ccccc3Cl)nc2N1 (configuration not stated),0.1,-9.8,34.2,x
CCN1CCC(C(=O)NC(c2ccc(F)cc2)c2ncccc2C)CC1 (configuration not stated),-0.1,-15.2,x,u
Cc1cccc(OCc2nn[nH]n2)c1C,0.2,67.7*,3.4,-11.8
Cc1nc(N)sc1-c1csc(Nc2ccccc2)n1,-0.3,3.4,-7.1,-55.5*
COc1ccc(CNC(=O)C2CCC(=O)N(CCCN3CCCC3=O)C2)c(OC)c1 (configuration not stated),0.1,33.2*,-5.7,19.3
O=C(C1CCC1)N1CCc2cc(S(=O)(=O)NCCN3CCN(c4ccccc4F)CC3)ccc21,0.5,66.8*,11.0,-28.1
COc1ccc(Cl)cc1NCc1nnc2n1CCCCC2,0.7,-6.8,6.8,x
COc1cccc(OCC(O)CN2CCC(CN3C(=O)c4cccc5cccc(c45)C3=O)CC2)c1 (configuration not stated),1.5,-13.5,5.1,-52.0*
COc1ccc(CNc2nc(N)nc3nc[nH]c23)cc1,-0.5,x,x,x
Cc1ccccc1CN1CCC(n2nccc2NC(=O)CCCc2ccccc2)CC1,2.8,-3.3,-4.6,-80.5*
Cc1nn(C)c(C)c1S(=O)(=O)N(CC(=O)N1CCN(c2ccccc2)CC1)c1ccc(C(C)C)cc1,-0.4,-7.5,-9.6,x
CC(C)(C)c1ccc(OCCOCCn2c(-c3ccc(Cl)cc3)nc3ccccc3c2=O)cc1,1.6,-3.7,-5.1,x
CN(C)c1ccc(/C=C/c2ccnc3ccccc23)c(N)c1,13.2,x,x,x
O=C(O)c1ccc2c(c1)C(=O)N(C(Cc1ccc(O)cc1)C(=O)O)C2=O (configuration not stated),-1.0,-2.4,17.5,-69.7*
Cc1nn(-c2ccccc2)c(=S)n1-c1ccccc1,0.9,-4.0,-0.7,20.7
COc1ccc(C(=O)/C=C2\Sc3ccccc3N2C)cc1,0.5,-13.4,-26.0,-16.5
COc1cc(OC)c2c(c1C(CCN1CCCC(C)C1)c1ccc(N(C)C)cc1)OC(=O)CC2c1ccc(N(C)C)cc1 (configuration not stated),0.4,x,-19.7,x
O=C(NC1CCCCC1)c1ccc(S(=O)(=O)N2CCCCC2)cc1,0.3,-1.3,21.3,14.2
O=C(Nc1ccc(Br)cc1Cl)c1cnn2c1NC(=C1CC1)C=C2C(F)F,0.5,x,x,x
O=C1/C(=C/c2ccccc2)CN(C(=O)CCN2CCOCC2)C/C1=C\c1ccccc1,3.4,-19.3,0.3,-77.2*
Cc1cc2nc(C3CCN(CC4COc5ccccc5O4)CC3)[nH]c2cc1C (configuration not stated),2.1,-1.0,13.6,-50.2*
Cc1cc(OCCN2CCC(Cc3ccccc3)CC2)ccc1[N+](=O)[O-],0.2,-23.8,4.6,-63.5*
CCCCNc1c(-c2ccc(OC)c(SC(C)CC)c2)nc2ccc(C)cn12 (configuration not stated),3.1,12.8,22.6,-13.9
Cc1ccc(OCC(=O)OC2CCCN(C)C2)cc1 (configuration not stated),0.3,0.6,40.3,-4.2
SMILES,TRPML1 agonist,D3 ag,TRPML1 blocker,D3 antag
Clc1cccc(N2CCN(CCCN3CCN(c4ccccc4)CC3)CC2)c1,-0.6,-4.3,3.6,-78.6*
CC(C)NC(=O)c1ccc(CN2CCc3ccccc3C2)cc1,x,-18.0,x,-65.9*
C[C@@H](CN1CC(=O)NC(=O)C1)N1CC(=O)NC(=O)C1,x,-21.2,x,x
CC(=O)c1ccc(NC(=O)CN2CCN(c3ncccn3)CC2)cc1,0.9,69.8*,35.7,-24.5
Cc1ccsc1/C=N/NC(=O)c1c[nH]c2ccccc12,-0.2,-0.9,-7.4,-51.4*
O=C(C[n+]1ccccc1Br)c1ccc(F)cc1,0.7,x,x,x
O=C(C1CCCN(S(=O)(=O)c2cccc3nonc23)C1)N1CCC(Cc2ccccc2)CC1 (configuration not stated),2.2,-0.6,29.9,-53.2*
O=C(C[n+]1cccc(Br)c1)c1ccc(I)cc1,-0.2,x,x,x
COc1ccc(NCc2nc3ccccc3n2CCOc2ccc(C)cc2)cc1,2.1,5.0,34.6,-51.9*
COc1ccc(C(=O)NC(=S)NNC(=O)c2ccccc2O)cc1,8.7,37.7*,-4.0,17.2
CCc1ccc(NS(=O)(=O)c2ccc(-c3cc(C)no3)cc2)cc1,23.6,1.2,-6.3,x
COc1ccc2oc(C(=O)N3CCN(C/C=C/c4ccccc4)CC3)c(C)c2c1,1.4,30.3*,-17.1,0.0
CC(C)C[C@H]1C(=O)N2CCC[C@H]2[C@]2(O)O[C@](NC(=O)[C@@H]3C=C4c5cccc6[nH]c(Br)c(c56)C[C@H]4N(C)C3)(C(C)C)C(=O)N12,x,39.5*,x,x
COc1cc(/C=C2\S/C(=N/S(=O)(=O)c3ccccc3)NC2=O)c([N+](=O)[O-])cc1OC,1.6,-4.0,-12.6,-87.6*
Cc1nc(CC(=O)Nc2ccc(C(N)=O)cc2)cs1,1.3,0.3,-12.5,x
Cc1nc(Nc2ccc(S(=O)(=O)N3CCCCC3C)cc2)c2nnn(Cc3ccccc3)c2n1 (configuration not stated),1.2,-5.0,23.4,-58.6*
CCc1nnc(NS(=O)(=O)c2ccc(NC(=O)/C=C/C(=O)O)cc2)s1,0.2,-10.2,22.9,-62.4*
COc1c(C)c2c(c(O)c1C/C=C(\C)CCC(=O)OCCN1CCOCC1)C(=O)OC2,x,-11.1,x,x
Oc1cc2c(cc1CN1CCc3ccccc3C1)OCO2,-0.6,-26.2,11.8,u
COc1ccc2c(c1)CCc1c(C(=O)NC3CCCCC3)noc1-2,3.1,34.8*,48.7,27.8
Cc1cccc(C(=O)NC(=S)NNC(=O)c2ccccc2Cl)c1,68.0*,4.2,17.6,1.8
COc1cc(NS(=O)(=O)c2ccc(NC(=O)c3ccc(C(C)=O)cc3)cc2)nc(OC)n1,1.8,-9.6,1.8,x
CCNC(=S)NNC(=O)c1cccn(Cc2ccc(Cl)cc2Cl)c1=O,3.5,-5.0,-3.4,-59.2*
Cc1ccc(CSc2nc3cccnc3n2Cc2nc(-c3ccccc3F)oc2C)cc1,0.6,8.1,17.3,x
CCOc1ccc(/C=C/c2ccnc3ccccc23)cc1OCC,0.0,x,x,x
SMILES,TRPML1 agonist,D3 ag,TRPML1 blocker,D3 antag
COc1ccccc1NC(=O)CCN1CCCCCC1,0.6,-33.0,8.9,-111.1*
Cc1ccc(NC(=S)NCCO)c(C)c1,-0.2,-6.6,-0.3,-56.4*
CCn1c2c(c3cc(OCC(C)C)ccc31)CCCC2=O,-0.3,-16.1,-4.5,-8.8
Nc1ncnc2c1nc(Sc1ccc(Cl)cc1)n2[C@H]1OC2COP(=O)(O)O[C@H]2[C@@H]1O (some centres not stated),-0.3,x,x,x
Cc1cccnc1C(NC(=O)C1CCN(Cc2ccc(Cl)cc2)CC1)c1ccc(F)cc1 (configuration not stated),11.1,-17.4,x,0.0
CN(C)CCOc1cc(Cl)cc(Cl)c1,5.5,-12.0,0.8,-63.6*

# Assay outcomes: PubChem BioAssay, National Center for Advancing Translational Sciences (NCATS)
